SMILES strings stand for the structures. Inconclusive results are not listed. Unmarked numbers belong to inactive results. Active and inactive are the calls of the source. Calls follow the shape of the dose curve; as a rule, active = well fitted inhibition curve with a large enough effect; inconclusive = small, poorly fitted or top-dose-only effect; inactive = flat fitted curve, though single readings scatter.
% is scaled to controls: 0 for no effect and ±100 for the full control effect; potency is read from the fitted curve at half-maximal effect.

For one experiment, the system named is HEK293. Put plainly: Cytotoxic Profiling of Annotated Libraries Using Quantitative High-Throughput Screening (AID 1296008). Also: nearly all actives have a fitted effect of over 60% in size. As to conditions: Five cell lines viability, CellTiter-Glo ATP luminescence, 48-72 h; max response: hits give low values. The method, boiled down:
(§1)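 Cells exposed to compounds for 48 or 72 hr at 37 degrees Celsius. Viability read as ATP-coupled luminescence with CellTiter-Glo after 10 min at room temperature.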
(In general: ATP-based viability assays read luminescence as a measure of living cells.)
`N#CC(CCCN1CCC(O)(c2ccc(Cl)cc2)CC1)(c1ccccc1)c1ccccc1`: the max response is -108%.

With `N#CSc1cc(SC#N)c(N)nc1N`, the Potency is 3.1 µM (active). Take `COc1ccc(C#Cc2ccc(C(=O)N3CCC[C@@H](O)C3)c(F)c2)cc1`: the Potency was 13 µM (active). On to `CC(C)NC(=O)COc1cccc(-c2nc(Nc3ccc4[nH]ncc4c3)c3ccccc3n2)c1`, for which the Potency is 5.8 µM (active). As to `Cc1cc(F)c(C(=O)Nc2cccc(-c3nncn3C(C)C)n2)cc1-n1cnc(C2CC2)c1`, the Potency was 10 µM (active). Same read-out and setting: in the case of `Cc1nc(NC(=O)N2CCC[C@H]2C(N)=O)sc1-c1ccnc(C(C)(C)C(F)(F)F)c1` it was 16.4 µM (active).

A further experiment has as its system HaCat. The experiment is described as above. The settings on record: Five cell lines viability, CellTiter-Glo ATP luminescence, 48-72 h; max response: hits give low values. An outline of the steps: as §1
Turning to `COc1ccc2nc(-c3cc(OC)c(OC)c(OC)c3)cc(C(=O)NCC(=O)Nc3ccc(C(C)=O)cc3)c2c1`, the max response is -18%.

Take `CC(C)(C)c1ccc(NC(=O)N2CCN(c3ncccc3Cl)CC2)cc1`: the max response was 4.52%. For the compound `COC1CCN(c2cccc(-c3cc(NC(C)=O)nc(-n4nc(C)cc4C)n3)n2)CC1`, the max response is -6.53%. For `CC(C)(C[C@@](O)(Cc1cc2ccncc2[nH]1)C(F)(F)F)c1cc(F)ccc1O`, the max response is -2.9%. The same measure, in the same setting: in the case of `COc1ccccc1S(=O)(=O)Nc1ccc2c(c1)CN(C)C(=O)N2` it was 2.92%. The same measure, in the same setting: in the case of `CN(c1ccc(NC(=O)Nc2ccccc2)cc1)S(=O)(=O)c1cnn(-c2ccc(F)cc2)c1` it was -33.8%; in that of `C=C(C)C(=O)OC1CC(CO)CCC/C(CO)=C/C2OC(=O)C(=C)C21` (centres undefined), 1.02%. On to `Cc1ccc(C)c(-c2cc(C(F)(F)F)nn2-c2ccc(S(N)(=O)=O)cc2)c1`, for which the max response was 3.66%. Same read-out and setting: as for `C[C@@H]1COCCN1c1cc(=O)n2c(n1)N(Cc1cncc(Cl)c1)[C@H](C(F)(F)F)CC2`, the figure is -6.64%; as for `CC(C)(C)c1ccc(-c2nc3c(N4CCN(Cc5ccc6nccnc6c5)CC4)cccc3[nH]2)cc1`, -27.9%; as for `O=C(Nc1cccc([N+](=O)[O-])c1)c1cccc(S(=O)(=O)N2CCCCCC2)c1`, -27.5%. On to `NCC1CCN(c2nccc(-c3ccc4ccccc4c3)n2)CC1`, for which the Potency was 6.51 µM (active). With `CCC(=C(c1ccc(OCCN2CCCC2)cc1)c1ccc(OCCN2CCCC2)cc1)c1ccccc1`, the max response was -11%. Still for that read-out and setting: in the case of `CC(C)C[C@H](C(=O)O)c1cc(-c2ccc(C(F)(F)F)cc2)cc(-c2ccc(C(F)(F)F)cc2)c1` it was 1.64%.

On to `Oc1ccc(-c2cnc3ccc(NCc4ccco4)nn23)cc1`, for which the Potency is 7.31 µM (active).

On to `Oc1cccc(C2NC(=S)Nc3cccc(F)c32)c1` (centres undefined), for which the Potency is 6.51 µM (active).

In the case of `CN(C)CCN(Cc1ccccc1)C(=O)c1cc(-c2ccc(F)cc2)n2nc(C(C)(C)C)cc2n1`, the max response is -107%. On the same count and under the same terms, in the case of `C=C1CC2OC(=O)C(COC)C2C(OC(=O)/C(C)=C\C)CC2(C)OC1=CC2=O` (centres undefined) it was -10.4%; in that of `CN(C)CCCn1cc(C2=C(c3c[nH]c4ccccc34)C(=O)NC2=O)c2ccccc21`, -0.893%; in that of `N#CSc1cc(SC#N)c(N)nc1N`, -25%. Still for that read-out and setting: as for `COc1ccc(C#Cc2ccc(C(=O)N3CCC[C@@H](O)C3)c(F)c2)cc1`, the figure is -33.7%; as for `CC(C)NC(=O)COc1cccc(-c2nc(Nc3ccc4[nH]ncc4c3)c3ccccc3n2)c1`, -3.54%.

Regarding `Cc1nc(NC(=O)N2CCC[C@H]2C(N)=O)sc1-c1ccnc(C(C)(C)C(F)(F)F)c1`, the Potency was 3.66 µM (active).

The record behind these values is PubChem BioAssay (NCATS).
